Data taken from ChEMBL document CHEMBL3988442, “University of Dundee, Small-Polar-MMV Screening Library” (2021).

target: Shiga toxin 2 (Escherichia coli O157:H7) (UniProt P09385+P09386); test: E. coli 0.157:H7 Shiga Toxin SOP - stx2 screening assay; format: functional; set-up: scale not given: direction of the effect not stated beside the values; settings: 30 µM

| SMILES | Percent Effect [%] |
| --- | --- |
| Cc1nccn1CC1CCCN1S(=O)(=O)Cc1ccccc1 (stereo not given) | 4.42 |
| COCCc1noc(CNC2CCc3nc(C(C)C)nn3C2)n1 (stereo not given) | 9.38 |
| CC(C)COC(C)C(=O)NCc1ccc(OC(C)C)nc1 (stereo not given) | 9.54 |
| Cc1cc(CNC(=O)NC(C)c2ccncc2)no1 (stereo not given) | -40 |
| CCOCC(O)CN1CCN(C(=O)c2ccc(OC)cc2F)CC1 (stereo not given) | -5.15 |
| COc1ccc(S(=O)(=O)N2CCC(S(C)(=O)=O)CC2)cc1C | -1.05 |
| CO[C@@H]1CC[C@H]2[C@H]1OCCN2C(=O)C1=CCCC1 | -25.5 |
| OC1CCN(Cc2cc3c(cc2Br)OCCO3)CC1 | -8.4 |
| Cc1nccc([C@@H]2C[C@@H]3CCN(S(C)(=O)=O)C[C@H]3O2)n1 | 11.1 |
| COc1ccc(-c2nnc(SCC(=O)NCC(C)C)[nH]2)c(OC)c1 | 6.1 |
| CCc1nc(C)c(C(=O)NCCNc2ncccn2)s1 | 30.3 |
| NC(=O)c1ccc2c(c1)nc1n2CCN(Cc2ccccc2)C1 | -9.11 |
| CCc1ncc2c(n1)CN(CC(=O)Nc1ccc(Cl)cn1)CC2 | -9.49 |
| CCN1CC(C(=O)N2CCC(Oc3ccccc3C)CC2)CC1=O (stereo not given) | -32.1 |
| Cc1cc(C(=O)N2CCN(C(=O)Cc3ccccn3)CC2)c(C)s1 | 7.06 |
| NCc1cn(-c2ccccc2C(=O)NCc2ccccc2)cn1 | -5.86 |
| CCN1CCN(c2ncc(-c3cc(C)no3)c(-c3ccoc3C)n2)CC1 | -6.58 |
| CC(C)N1CCN(C(=O)Nc2cnn(CC(N)=O)c2)CC1 | -11.9 |
| Cc1cc(C)nc(Nc2cccc(C3CCCN(C)C3)n2)n1 (stereo not given) | 1.38 |
| COCCCC1(CO)CCCN(CCc2ccccc2)C1 (stereo not given) | -15.6 |
